NadD block = inhibitors of Staphylococcus aureus NadD; 360,000 compounds, 0.78% hits; inhibition, % at 20 µM; purified NadD enzyme, colorimetric absorbance read-out; in the data active = inhibition above about 26%
H9c2 TAG inh = inhibitors of triacylglycerol accumulation. 230,000 compounds, 0.66% hits. H9c2 cells, Nile Red lipid (TAG) fluorescence; cells loaded with 200 µM oleic acid. AID 651582. inhibition, % at 12.5 µM;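 active = pattern-corrected inhibition of lipid staining of at least 50% with the nuclear-stain viability signal not falling by more than 50%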;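 also: 0% = DMSO wells and 100% = triacsin C control wells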
MPTP block = permeability transition pore inhibition; isolated mouse mitochondria, Ca2+ swelling absorbance, 30 min; inhibition, % at 10 µM; 360,000 compounds, 1.4% hits; AID 602449;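 active = inhibition of 50% or more, scaled per plate between neutral and stimulator controls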;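 also: 0% = DMSO wells given calcium and 100% = 1 mM EGTA wells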
aDG glyco up = increases alpha dystroglycan glycosylation; 360,000 compounds, 0.22% hits; Pro5-aDG cells, alpha-DG glycosylation AlphaScreen (IIH6); 0% Pro5, 100% B10-LARGE cell signal; activation, % at 10 µM;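 active = activation of at least 8% versus controls, or a plate z-score of at least 8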;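 also: Pro5 are CHO cells carrying HIG-tagged alpha-DG that lacks glycosylation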
Rh123 counter = membrane potential counter-screen of mitochondrial pore inhibitors | shares compounds with MPTP block | isolated mitochondria, Rhodamine 123 fluorescence | inhibition, % at 10 µM | 5,000 compounds, 78% hits; in the data active = inhibition above about 22%;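 also: 0% = DMSO vehicle and 100% = positive control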
MPTP swell DR = dose response confirmation of mitochondrial permeability transition pore inhibitors | shares compounds with MPTP block | 780 compounds, 58% hits | isolated mitochondria swelling, absorbance | IC50, µM | AID 651561; in the data active = IC50 below about 20 µM
MPTP cs DR = active in counter-screen for permeability transition pore inhibitors | shares compounds with MPTP block | 780 compounds, 49% hits | IC50, µM | isolated mitochondria counterscreen, fluorescence read-out; in the data active = IC50 below about 80 µM
* hit, by the source's call. Hits are enriched below; roughly 2.7% of the tested compounds scored in any of these assays.

Screening Cc1c(/C=N/NC(=O)c2ccc(O)cc2)c2ccccn2c1C(=O)c1ccc(F)cc1 returned NadD block 21.0, H9c2 TAG inh -1.2, MPTP block -1.0 and aDG glyco up -0.1.
For C[C@H]1c2cccc(O)c2C(=O)C2C(=O)C3(O)C(=O)C(C(N)=O)C(=O)[C@@H](N(C)C)[C@@H]3[C@@H](O)[C@@H]21 (some centres not stated) the results were NadD block -3.2, H9c2 TAG inh 5.3, MPTP block 89.7*, aDG glyco up 1.0 and Rh123 counter 5.4.
Screening OC(CNCC1CCCO1)Cn1c2ccccc2c2ccccc21 (configuration not stated) returned NadD block -4.7, H9c2 TAG inh 12.2, MPTP block 73.5*, aDG glyco up 0.8, Rh123 counter -8.6, MPTP swell DR 10.3* and MPTP cs DR >80.
Screening COC(=O)c1ccc(CNC(=O)COC(=O)c2cc(Cl)ccc2O)cc1 returned NadD block -9.4, H9c2 TAG inh -7.7, MPTP block -1.8 and aDG glyco up 0.0.
O=C(Cc1cccs1)Nc1nc(-c2ccc(F)cc2F)cs1 was read as NadD block -6.9, MPTP block 73.2*, aDG glyco up 0.1 and Rh123 counter 91.2*.
`Cc1cc(C(=O)NNS(=O)(=O)c2cc(C(=O)O)ccc2Cl)c(C)n1-c1ccccc1` gave NadD block 6.3, H9c2 TAG inh 5.6, MPTP block -0.6 and aDG glyco up 0.2.
`Cc1cc(C)cc(NC(=O)Nc2ccc3c(c2)CCC3)c1` gave NadD block -3.0, H9c2 TAG inh -5.8, MPTP block 53.3*, aDG glyco up 1.6 and Rh123 counter 94.5*.
`CN(C)S(=O)(=O)c1cccc(NC(=S)Nc2ccc(Cl)cc2Cl)c1` gave NadD block -3.3, H9c2 TAG inh -7.6, MPTP block 90.5*, aDG glyco up 0.0 and Rh123 counter 93.3*.
`O=C(NCC[C@H]1CC[C@@H](NC(=O)C2CCC2)[C@@H](CO)O1)c1cc(Cl)cc(Cl)c1` gave MPTP block -0.8 and aDG glyco up -0.1.
Screening Cn1cc(S(=O)(=O)N2CCc3ccccc32)cc1C(=O)NC(C)(C)C returned NadD block -4.2, H9c2 TAG inh -36.5, MPTP block 50.0*, aDG glyco up 0.9 and Rh123 counter 79.5*.
Screening N#Cc1cccc(NC(=O)c2cc(C3CCCCN3S(=O)(=O)c3cccc4cccnc34)on2)c1 (configuration not stated) returned NadD block 4.8, H9c2 TAG inh 5.0, MPTP block -0.4 and aDG glyco up 0.7.
`Cc1c(Cl)cccc1NC(=S)NCCc1ccc(F)cc1` gave NadD block -3.3, MPTP block 32.3 and aDG glyco up 0.1.
CCOc1ccc(NS(=O)(=O)c2ccc(C(=O)NCC(c3ccc(OC)cc3)N3CCCC3)cc2)cc1 (configuration not stated) was read as NadD block 6.1, H9c2 TAG inh -5.2, MPTP block 85.4*, aDG glyco up 0.7, Rh123 counter -11.9, MPTP swell DR 8.96* and MPTP cs DR >80.
For Cc1cccc2cc3c(N)c(C#N)sc3nc12 the results were NadD block 2.7, H9c2 TAG inh 3.5, MPTP block 15.3 and aDG glyco up 0.0.
`Cc1nc(Nc2ccccc2)[nH]c(=O)c1CCC(C)C` gave NadD block 1.2, MPTP block 57.1*, aDG glyco up 0.7 and Rh123 counter 58.4*.
Cc1ccc(NC(=O)NC(=O)COC(=O)c2ccc(O)cc2O)c(C)c1 was read as NadD block 1.1, H9c2 TAG inh 5.2, MPTP block 0.9 and aDG glyco up -0.1.
COc1ccc(-c2cc(-c3ccc(O)cc3)nc(N)c2C#N)cc1OC was read as NadD block 2.0, H9c2 TAG inh 16.9, MPTP block -3.1 and aDG glyco up -0.5.
`O=C(NC(NC(=S)Nc1ccc(Cl)c(Cl)c1)C(Cl)(Cl)Cl)c1ccco1` (configuration not stated) gave NadD block 6.2, MPTP block 99.8*, aDG glyco up 0.1 and Rh123 counter 99.9*.
`O=C(Nc1cccc([N+](=O)[O-])c1)c1cc2ccccc2cc1O` gave NadD block 16.4, H9c2 TAG inh 24.4, MPTP block 96.1*, aDG glyco up -0.2 and Rh123 counter 59.6*.
Cc1ccc(NC(=O)Nc2cnc3ccccc3c2)cc1 was read as NadD block -3.9, H9c2 TAG inh 0.5, MPTP block 87.1*, aDG glyco up 0.3 and Rh123 counter 71.4*.
C=CCN(C(=O)CNC(=O)c1ccco1)C(C(=O)NC1CCCCC1)c1cccnc1 (configuration not stated) was read as NadD block -4.3, MPTP block -1.7 and aDG glyco up 0.1.
For Cc1ccc(S(=O)(=O)C(C#N)c2nc3ccccc3nc2N2CC(C)OC(C)C2)cc1C (configuration not stated) the results were NadD block 13.4, MPTP block 44.4 and aDG glyco up 0.0.
Screening Cc1ccc2sc(N(CCCN(C)C)C(=O)c3ccc(S(=O)(=O)N4CCCCCC4)cc3)nc2c1C returned NadD block -4.7, H9c2 TAG inh 5.6, MPTP block 58.0*, aDG glyco up 1.5, Rh123 counter -16.2, MPTP swell DR inactive and MPTP cs DR 63.9*.
CC(=O)N1CCN(C(=S)c2ccc([N+](=O)[O-])cc2)CC1 was read as NadD block -4.8, H9c2 TAG inh -10.5, MPTP block 119.1*, aDG glyco up 0.0, Rh123 counter 0.2, MPTP swell DR >100 and MPTP cs DR >80.
`Cn1c(SCC(=O)Nc2ccc(C(N)=O)cc2)nnc1-c1cccs1` gave NadD block 3.5, MPTP block -0.5 and aDG glyco up 0.2.
For COc1ccc(-c2cc(C(F)(F)F)nc(SCCC(=O)NCc3ccccc3)n2)cc1 the results were NadD block -6.9, H9c2 TAG inh -7.1, MPTP block 59.6*, aDG glyco up 0.0, Rh123 counter 2.1, MPTP swell DR >100 and MPTP cs DR >80.
For Cc1cc(C)nc(/N=C(\N)Nc2ccc(CC(=O)OC(C)C)cc2)n1 the results were NadD block -12.9, MPTP block 50.2*, aDG glyco up 1.6 and Rh123 counter 58.6*.
For Cc1cc(C(=O)CSc2nnc(-c3cccs3)o2)c(C)n1-c1ccccc1 the results were NadD block 0.8, H9c2 TAG inh 4.9, MPTP block 51.5*, aDG glyco up 0.0 and Rh123 counter 45.4*.
`OC(COc1ccc(Cl)cc1)CN1C2=NCCCN2c2ccccc21` (configuration not stated) gave NadD block 4.7, MPTP block 70.2*, aDG glyco up 1.3, Rh123 counter -7.1, MPTP swell DR 18.5* and MPTP cs DR >80.
`O=C(Nc1ccc(Br)cc1)c1cc([N+](=O)[O-])cc([N+](=O)[O-])c1` gave NadD block -2.5, H9c2 TAG inh 18.1, MPTP block 101.8*, aDG glyco up 1.0 and Rh123 counter 85.7*.
OC(COc1ccc(CNCCc2ccc(C(F)(F)F)cc2)cc1)CN1CCCCC1 (configuration not stated) was read as NadD block -1.5, H9c2 TAG inh 36.8, MPTP block 66.8*, aDG glyco up -0.6 and Rh123 counter -11.0.
O=C(Nc1ccc(F)cc1)C(c1ccncc1)N1CCN(c2cccc(C(F)(F)F)n2)CC1 (configuration not stated) was read as MPTP block -0.2 and aDG glyco up 0.1.

Screening results: PubChem, Sanford-Burnham Center for Chemical Genomics
